Compound activity from PubChem.
An excerpt weighted towards active compounds, which were near 4.7% of everything screened.
DRD3 antagonist – blocks the human D3 dopamine receptor. D3R cells, DiscoveRx beta-arrestin luminescence, antagonist mode; hits give low values. AID 652054. P35462. actives 2.5% (n = 360,000). max response, negative = inhibition, %; in the data active means max response below about -50%; inconclusive means no clear call, values can overlap the other calls; further: on the % scale 0 is the no-effect control and ±100 the full control effect
Target sequence (P35462 whole entry, looked up): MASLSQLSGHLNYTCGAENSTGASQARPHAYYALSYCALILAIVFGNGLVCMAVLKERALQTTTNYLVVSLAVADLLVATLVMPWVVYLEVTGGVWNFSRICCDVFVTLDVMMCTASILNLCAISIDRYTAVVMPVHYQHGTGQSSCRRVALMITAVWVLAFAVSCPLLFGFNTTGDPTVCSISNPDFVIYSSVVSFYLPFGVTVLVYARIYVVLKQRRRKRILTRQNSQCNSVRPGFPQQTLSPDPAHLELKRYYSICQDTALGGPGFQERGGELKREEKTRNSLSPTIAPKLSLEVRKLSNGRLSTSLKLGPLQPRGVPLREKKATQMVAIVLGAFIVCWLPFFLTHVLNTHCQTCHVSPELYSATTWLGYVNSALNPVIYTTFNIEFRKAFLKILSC
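Cells expressing the human receptor were seeded at 1500 cells/well, incubated overnight at 37 degrees C in 5% CO2, then exposed to library compounds with dopamine controls for 90 minutes at 37 degrees C before luminescent detection.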
ATXN2 expr inh – reduces ATXN2 reporter expression in HEK-293 cells; actives 0.72% (n = 360,000); HEK-293 ATXN2-luciferase reporter, luminescence, 24 h; AID 1745845; Potency, µM (highest dose often 57 µM), without a hit: at the top dose activity change, negative = inhibition, most hits filed as inhibitors; further: potency means the concentration at half of the fitted maximal effect; on the % scale 0 is the no-effect control and ±100 the full control effect; nearly all actives have a fitted effect of over 55% in size
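qHTS (up to 57 uM final) was run with 24 h compound exposure of reporter cells at 37 °C. Each well was multiplexed: SteadyGlo luminescence measured ATXN2-luciferase expression after a fluorogenic Gly-Phe-AFC viability readout (25 uM final).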
TGFb inhibitor – blocks TGF-b signaling; actives 1.2% (n = 410,000); HepG2 CAGA-GFP TGF-b/SMAD3 reporter, GFP fluorescence, 18 h; TGF-beta stimulated, 500 pg/mL final; AID 588855; Potency, µM (top dose mostly 46.1 µM), without a hit: at the top dose activity, negative = inhibition, hits mostly inhibitors; further: potency means the concentration at half of the fitted maximal effect; on the % scale 0 is the no-effect control and ±100 the full control effect; nearly all actives have a fitted effect of over 65% in size
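First, reporter cells (HEPG2 CAGA-GFP) rested 2 h at 37 degrees C. Next, compounds were pinned in and TGF-beta added to 500 pg/mL final. After 18 h, GFP was imaged per cell and summed per well.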
ATXN viability – cell viability loss in ATXN counter-screen. actives 0.49% (n = 400,000). S2 cells (HEK-293 line with an ATXN2-luciferase reporter) viability, CellTiter-Fluor protease fluorescence, 24 h. Potency, µM (doses to about 56.7 µM), usual class: cytotoxic; further: potency means the concentration at half of the fitted maximal effect; nearly all actives have a fitted effect of over 40% in size
D3 ag – activates the human D3 dopamine receptor. actives 0.58% (n = 410,000). P35462. max activation, %. D3R DiscoveRx beta-arrestin cells, luminescence, 90 min; in the data active means max activation above about 30%; further: 0% is about no effect
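Agonist mode: compounds and dopamine controls were applied to plated cells for 90 min at 37 degrees C after an overnight attachment at 1500 cells/well. Luminescent read-out followed 30 - 60 minutes at room temperature with DiscoveRx detection reagent.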
HepG2 tox – kills HepG2 cells in TGF-b inhibitor counter-screen. HepG2 CAGA-GFP viability, ATP luminescence, 18 h. Potency, µM (series often up to 46.1 µM), without a hit: at the top dose activity change, negative = cytotoxicity, usual class: cytotoxic. actives 0.76% (n = 410,000). AID 588856; further: potency means the concentration at half of the fitted maximal effect
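HepG2 CAGA-GFP cells (1000/well, DMEM with 1% FBS) received compound, then TGF-beta at 500 pg/mL final, and were incubated 18 hours at 37 degrees C. Viability was read by CellTiter-Glo luminescence. Media-only wells were set as complete cell-killing and DMSO as no toxicity.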
* hit, by the source's call; i = inactive; ? = inconclusive; . = no result shown; ! = not confirmed by another sample. Unless noted, the call rests on the fitted dose curve; in most records, active means well fitted curve in the direction sought with a large enough effect; inconclusive means small, poorly fitted or top-dose-only effect, or another doubt; inactive means no such curve, though single readings can be large; an effect the other way counts as inactive or inconclusive.

SMILES | DRD3 antagonist | ATXN2 expr inh | TGFb inhibitor | ATXN viability | D3 ag | HepG2 tox
COCCCNCCOCCOc1ccc(Cl)cc1C(C)(C)C | -23.2 | ? | 20µM* | ? | -7.6 | 11.2µM*
O=C(Nc1nnc(SCc2ccc(F)cc2)s1)c1cccnc1Cl | 5.1 | 4.5% | -6.0% | i | 4.9 | -0.1%
Cc1cccc2cc(C(c3nnnn3Cc3ccc4c(c3)OCO4)N3CCCC3)c(=O)[nH]c12 (stereo unspecified) | -51.1* | -13.1% | -7.5% | i | 12.1 | 3.7%
Cc1oc2ccc(O)c(CN3CCN(Cc4ccccc4)CC3)c2c1C(=O)Nc1ccccc1 | . | -21.9% | ? | ? | -22.5 | -38.7%
CCN1CCN(S(=O)(=O)c2ccc(Cl)c(C(=O)Nc3ccc(OC(F)F)cc3)c2)CC1 | -17.6 | -4.6% | -21.8% | i | -8.3 | 8.91µM*
O=C(CN(C1CCCCC1)S(=O)(=O)c1ccc(F)cc1)NCC1CCCO1 (stereo unspecified) | ? | -5.8% | 4.47µM* | ? | -17.8 | 7.08µM*
O=C1C=C(c2ccc(F)cc2OCc2ccccc2)C[C@@H](c2ccc(F)cc2)C1 | -14.6 | -19.0% | -24.4% | i | 42.3* | 5.2%
CC[N+](CC)(CC)CCOc1ccc(/C=C/c2ccccc2)cc1 | 4.2 | 17.8µM*! | -9.5% | ? | 11.5 | 0.2%
Cc1ccc2c(C(=O)CNc3nc(C)c(C)s3)c(C)[nH]c2c1 | . | . | ? | . | . | -34.0%
CCC(=O)c1ccc2c(c1)N(CCCN1CCN(CCO)CC1)c1ccccc1S2 | . | . | . | . | -13.3 | .
Cn1cc(S(=O)(=O)N2CCCCCC2)cc1C(=O)NCc1ccccc1Cl | . | -29.1% | 5.01µM* | i | 0.7 | 0.6%
Cc1ccc(C)c(CN2C(=O)c3ccccc3S(=O)(=O)c3ccc(C(=O)N4CCc5ccccc54)cc32)c1 | . | . | . | . | 3.6 | -4.2%
CSc1ccc(-c2ccc3c(c2)CC(CNC(=O)Cn2nc(C)nc2C)O3)cc1 (stereo unspecified) | . | . | . | i | . | .
O=C1Nc2ccc([N+](=O)[O-])cc2OC1CCN1CCN(c2ccccc2)CC1 (stereo unspecified) | -50.8* | -27.8% | -1.3% | i | -23.5 | -1.3%
COc1cc(Cl)c(C)cc1NS(=O)(=O)c1c(C)nc2sccn2c1=O | . | . | -0.3% | . | 7.9 | -12.9%
Cc1cc(C)cc(Oc2nc3c(C)cccn3c(=O)c2/C=C(\C#N)c2nc3ccccc3s2)c1 | . | 3.9% | ? | i | -2.6 | -58.8%
COC/C=C/C1=CC2=CC(=O)C(C)(OC(=O)c3cnc4ccccc4n3)C(=O)C2=CN1Cc1ccccc1 (stereo unspecified) | -64.7* | ? | 11.2µM* | . | -15.8 | -17.4%
CCCCc1c(-c2ccccc2OC)ncn1CCc1ccccc1OC | 37.4 | ? | . | 31.6µM* | -0.2 | .
COc1cc(-c2cc(C)c3c(OC)ccc(OC)c3n2)cc2c1OCCN(C(=O)C(C)c1n[nH]c(=O)c3ccccc13)C2 (stereo unspecified) | . | . | . | i | . | .
O=C(c1ccc(F)cc1)N1c2nc(-c3ccco3)nn2C2(CCCCC2)[C@@H]2CCCC[C@@H]21 | . | . | -10.4% | . | 12.3 | -23.7%
COc1ccc(C(=O)Nc2ccc3c(c2)nc(CN2CCN(C(C)=O)CC2)n3C)cc1 | -18.9 | 1.9% | 0.0% | i | 3.0 | 8.0%
CCC=CC[C@H]1C(=O)CC[C@@H]1CC(=O)OC | . | -1.3% | . | . | . | .
COc1ccc(/C=N/Nc2cc(C)nc3c(C)cccc23)cc1 | -8.5 | ? | ? | ? | -9.5 | 12.6µM*
CCOc1ccc(N=Nc2ccc(O)c3ncccc23)cc1 | -58.4* | ? | 0.0% | ? | -2.9 | -15.9%
C=CC[n+]1c(-c2ccc(Cl)cc2Cl)csc1Nc1c(C)n(C)n(-c2ccccc2)c1=O | -81.2* | -15.4% | ? | ? | -26.7 | -0.4%
SMILES | DRD3 antagonist | ATXN2 expr inh | TGFb inhibitor | ATXN viability | D3 ag | HepG2 tox
O=[N+]([O-])c1ccc(C=C2c3ccccc3-c3ccccc32)cc1 | . | . | ? | . | . | -61.9%
CC(=O)Nc1ccc2c(c1)nc(CN1CCCC1)n2C | -50.4* | -6.7% | -8.8% | i | -32.8 | 0.0%
O=[N+]([O-])c1ccc(Cl)c(/C=N/N2CCN(Cc3ccccc3Cl)CC2)c1 | -51.4* | -3.1% | -22.0% | i | -26.3 | 7.4%
Clc1ccc2c(NCCNC3CCCCC3)ccnc2c1 | -98.4* | 2.24µM* | ? | . | -20.4 | 12.6µM*
Cc1ccc(C)c(NC(=S)NC(NC(=O)N(C)C)C(Cl)(Cl)Cl)c1 (stereo unspecified) | -25.5 | -3.3% | -5.1% | i | 3.8 | 0.1%
O=C(Nc1ccccc1)C1=C[C@H](c2ccccc2)C[C@H](OCc2ccc(CO)cc2)O1 | 8.6 | 3.8% | 3.9% | i | 12.6 | -4.9%
CCN1CCN(c2sc(S(=O)(=O)CC)nc2S(=O)(=O)c2ccc(C)cc2)CC1 | -79.9* | . | -2.0% | i | -7.9 | -5.1%
CCN1CCS/C1=C\C=C\C1=[N+](CC)CCS1 | 3.4 | ? | ? | 23.8µM* | 0.5 | -30.1%
c1ccc(C(CN2CCOCC2)c2ccccc2)cc1 | -7.2 | -8.9% | 17.8% | i | -11.1 | 3.5%
C(=C\c1ccccc1)/CN1CCN(C(c2nnnn2C2CCCCC2)C2CC2)CC1 (stereo unspecified) | -4.4 | -22.8% | ? | ? | -7.5 | 6.7%
COc1ccccc1C(=O)Nc1ccccc1SC(=O)c1ccccc1OC | -56.5* | 25.0% | ? | ? | -16.0 | -75.1%
CCc1ccc(C2c3[nH]c4ccccc4c3CCN2C(=O)CN2CCN(CC)CC2)cc1 (stereo unspecified) | -55.2* | ? | ? | 25.1µM* | -14.3 | 12.6µM*
FC(F)(F)c1cnc(NNC(=S)Nc2cccnc2)c(Cl)c1 | -66.6* | . | ? | i | -10.6 | 0.1%
O=C(NCCCc1nc2ccccc2n1Cc1ccc(Cl)cc1Cl)c1ccco1 | . | -21.6% | ? | ? | -6.6 | -42.7%
COc1cc(-c2cnc3c(NC=O)cc(-c4cccc(NC(C)=O)c4)cn23)cc(OC)c1OC | 9.7 | -12.9% | ? | i | -21.1 | 8.6%
C=CC[n+]1c(-c2ccc(C)cc2)csc1Nc1c(C)n(C)n(-c2ccccc2)c1=O | -17.2 | -26.3% | -11.2% | i | -11.5 | 1.3%
Cc1ccc(CNC(=O)CC(C)CC2=NS(=O)(=O)c3ccccc3N2)cc1 (stereo unspecified) | . | -8.2% | -6.2% | i | -3.8 | -5.0%
Cc1cccc(CNC(=O)c2cnn(-c3ncc4c(n3)-c3ccccc3CC4)c2C2CC2)n1 | . | . | . | i | . | .
Oc1ccc(/C=N/N2CCN(c3ccccn3)CC2)cc1 | 1.9 | . | 39.2% | i | -9.1 | 17.5%
CN1C(=O)c2ccccc2Sc2ccc(NC(=O)Cc3c(F)cccc3Cl)cc21 | . | 0.0% | 10µM* | ? | 4.7 | -56.9%
CC(C)(C)c1ccccc1OCCOCCNCc1ccccc1 | -77.7* | -35.1% | 25.1µM* | ? | 20.8 | -64.7%
Cc1c(C(=O)N/N=C/c2cccnc2)sc(N)c1C#N | 52.8 | 2.1% | 10µM* | i | -7.9 | 6.31µM*
NC(=O)CC(NC(=O)c1ccccc1)c1ccc(NC2CCN(Cc3ccccc3)CC2)c([N+](=O)[O-])c1 (stereo unspecified) | -8.0 | 10.9% | -3.3% | i | 1.0 | 3.7%
COc1ccc2nc(SCC(=O)N3CCN(c4ccc(F)cc4)CC3)c(C#N)cc2c1 | -57.7* | 1.9% | -5.0% | i | -7.0 | 25.2%
